High-throughput results: PubChem BioAssay, National Center for Advancing Translational Sciences (NCATS)
12-LOX inh: ALOX12 (human) lipoxygenase inhibition | P18054 | purified 12hLO, xylenol orange hydroperoxide absorbance | Potency, µM (doses to about 108 µM), without a hit: top-dose activity change, negative = inhibition, usual class: inhibitors | 580,000 compounds, 1.1% hits; note: % is set by controls: 0 for no effect and ±100 for the full control effect
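Hydroperoxide product was detected by ferrous iron/xylenol orange as the 573 to 405 nm absorbance ratio. Arachidonic acid at 40 uM (final) was turned over for 30 min at room temperature by 150 nM human 12hLO, pH 7.0 Hepes buffer, after 15 min compound preincubation.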
PLK1 PBD block: inhibitors of human PLK1 polo-box domain binding. Plk1 PBD binding of FITC phosphopeptide, fluorescence polarization. Potency, µM, for inactives: max response, negative = inhibition, actives largely listed as inhibitors. 360,000 compounds, 2.8% hits. AID 720504; note: series mostly up to about 57 µM; % is set by controls: 0 for no effect and ±100 for the full control effect; nearly all actives have a fitted effect of over 65% in size
G9a block: G9a (human) methyltransferase inhibition | G9a H3K9 monomethylation, AlphaScreen, 2 h | Potency, µM (top dose mostly 102 µM), for inactives: at the highest dose activity, negative = inhibition, most hits filed as inhibitors | 350,000 compounds, 8.8% hits; note: % is set by controls: 0 for no effect and ±100 for the full control effect; nearly all actives have a fitted effect of over 75% in size
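Using a bead-based AlphaScreen, monomethylated H3K9 product from 2 h room-temperature reactions (G9a 20 nM, peptide 500 nM, SAM 20 uM) was detected with 0.5 ug/mL rabbit anti-H3K9me1 antibody.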
JMJD2A Tudor: JMJD2A Tudor domain (human) inhibition; O75164; AlphaScreen JMJD2A-Tudor / H3K4me3 peptide binding; Potency, µM (titrated, usually from 114 µM), inactives show top-dose activity change, negative = inhibition, most hits filed as inhibitors; 390,000 compounds, 4.4% hits; note: % is set by controls: 0 for no effect and ±100 for the full control effect; nearly all actives have a fitted effect of over 50% in size
HP1b binding inh: inhibitors of HP1-beta chromodomain binding to methylated histone tails; 390,000 compounds, 0.56% hits; Potency, µM (highest dose often 114 µM), for inactives: at the top dose activity change, negative = inhibition, hits mostly inhibitors; AlphaScreen HP1-beta / biotin-H3K9me3 peptide binding; note: nearly all actives have a fitted effect of over 70% in size
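AlphaScreen: HP1-beta (50 nM) preformed 30 min with biotin-H3(1-18)K9me3 peptide (50 nM) in PBS pH 7.4, 0.01% Tween-20. Compound added for 30 min at RT, then streptavidin donor/nickel chelate acceptor beads (10 ug/mL) for 30 min.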
BAZ2B block: blocks human BAZ2B. Potency, µM (highest dose often 114 µM), for inactives: at the highest dose activity change, negative = inhibition, actives largely listed as inhibitors. AID 504333. 360,000 compounds, 4.4% hits. Q9UIF8. AlphaScreen BAZ2B-H3K14Ac peptide displacement; note: % is set by controls: 0 for no effect and ±100 for the full control effect; nearly all actives have a fitted effect of over 60% in size
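Compounds, titrated to a top concentration of 110 uM, were incubated 30 min at room temperature with preformed BAZ2B/acetyl-K14 H3 peptide complex (50 nM each). Proximity signal was measured by AlphaScreen after 20 min with beads.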
Numbers without * were called inactive; i = inactive; ? = inconclusive; · = no result given; [ ] = remark or other dose. Most compounds without a hit are left out; they make up all but 9% or so of the library. Calls come from the whole dose curve; as a rule, active = well fitted curve in the direction sought with a large enough effect; inconclusive = small, poorly fitted or top-dose-only effect, or another doubt; inactive = no such curve, though single readings can be large; an effect the other way counts as inactive or inconclusive. Potency is the fitted concentration of half-maximal effect.

SMILES	12-LOX inh	PLK1 PBD block	G9a block	JMJD2A Tudor	HP1b binding inh	BAZ2B block
COc1ccc(C(=O)NCC(c2cccnc2)N2CCN(c3ccccc3OC)CC2)cc1 (stereo not given)	4%	·	?	-27%	5%	-20%
Cc1cc(/C=N/NC(=O)c2ccccc2F)c(C)n1-c1ccccc1	8%	1%	50µM*	-20%	-7%	-37%
CCOC(=O)N1CCN(c2c(NCCCN(CC)CC)c(=O)c2=O)CC1	0%	-6%	69%[12.7 µM]	-18%	-3%	-35%
CC(NC(=O)c1c(O)nc2ccccn2c1=O)c1ccccc1 (stereo not given)	0%	·	14%[59 µM]	-18%	34%	8%
C=CCN(CC=C)CCCOc1ccc(C)cc1OC	?	-17%	25µM*	0.32µM*	?	25µM*
COc1ccc(N2CCN(C(=O)C3CCN(S(=O)(=O)c4cccc5nonc45)CC3)CC2)cc1	-18%	·	?	-31%	2%	79µM*
COc1cc(C(=O)NC(=S)Nc2ccccc2[N+](=O)[O-])cc(OC)c1OC	?	21µM*	?	28µM*	?	?
Oc1ccc(-c2csc(-c3ccccc3)n2)cc1O	7.1µM*	-1%	?	40µM*	?	56µM*
COCCNC(=O)C[C@@H]1C[C@H]2O[C@H](CNC3CCN(C(C)=O)CC3)[C@@H](O)[C@H]2O1	2%[176 µM]	·	·	·	·	·
COc1cc(C2=NOC(C(=O)N3CCN(c4ccccc4)CC3)C2)cc(OC)c1OC (stereo not given)	5%	·	·	·	·	·
CC(=O)N1c2ccc(S(=O)(=O)N3CCC(C(=O)N4CCN(c5cc(Cl)ccc5C)CC4)CC3)cc2CC1C (stereo not given)	-5%	0%	·	-18%	38%	-8%
CC(C)(C)OC(=O)NC(C)(CN)c1ccccc1 (stereo not given)	22%[176 µM]	·	·	·	·	·
CC[N+](C)(CC)CC(C[N+](C)(CC)CC)OCc1ccccc1	14µM*	·	·	·	·	·
Cn1cc(/C=C(\NC(=O)c2ccccc2)C(=O)NCCCN2CCOCC2)c2ccccc21	-26%	-6%	-1%[0.0925 µM]	-6%	1%	-10%
CC(C)c1ccc(/C=C/C(=O)NCCC2=CCCCC2)cc1	40µM*	4%	?	-4%	24%	6%
O=C1/C(=C/c2cccc(F)c2)SC(=S)N1NS(=O)(=O)c1ccccc1	?	?	-3%[12.7 µM]	-30%	2%[57 µM]	?
C/C(=N\N1CCN(C2c3ccccc3-c3ccccc32)CC1)c1cccnc1	-19%	-7%	20%[0.501 µM]	?	-21%	?
Cc1cc(O)c(NC(=O)c2ccc(Br)o2)cc1C	0%	3%	26%[12.7 µM]	-26%	2%	50µM*
CN(C)c1ccc(NC(=O)CN2CCc3ccccc3C2)cc1	-23%	-5%	13µM*	50µM*	?	40µM*
NS(=O)(=O)c1ccc(CNC(=S)Nc2ccc(F)c(Cl)c2)cc1	?	-11%	-19%	-6%	34%	-1%
COc1ccc(CCC(=O)NNC(=O)Nc2ccc(OC)c(OC)c2)cc1	273%	2%	2%	3%	38%	-1%
O=C(NCc1ccco1)c1ccc(S(=O)(=O)N2CCCCCC2)cc1	33%	-10%	11%[59 µM]	-21%	10%	4%
COC(=O)CC1Oc2ccc(C)cc2NC1=O (stereo not given)	239%	-3%	4%	-13%	38%	10%
Cc1cc(=O)oc2cc(NC(=O)Cc3ccccc3F)ccc12	40µM*	·	·	·	·	·
Cc1ccc(CCN2CC(C(=O)NCCCN3CCCCCC3)CC2=O)cc1 (stereo not given)	46%	-9%	-50%[59 µM]	-28%	-5%	1%
SMILES	12-LOX inh	PLK1 PBD block	G9a block	JMJD2A Tudor	HP1b binding inh	BAZ2B block
CCOc1cccc2sc(NC(=O)c3ccc(S(=O)(=O)N4CCc5ccccc54)cc3)nc12	-22%	·	1%[59 µM]	-22%	11%[57 µM]	-1%
C[C@H](NC(=O)[C@H]1N2C(=O)c3ccccc3C2SC1(C)C)C(=O)N1CCN(C)CC1 (stereo not given in full)	10%	3%	-8%	1%	44%	-14%
O=C1Nc2ccccc2OC1CC(=O)N1CCOCC1 (stereo not given)	6%	-18%	-10%	-5%	47%	0%
O=C(Cc1cccs1)Nc1nnc(SCc2ccc(Br)cc2)s1	-3%	-1%	1%	?	9%	?
CCOC(=O)C1(CCC(C)C)CC(CSc2nc3ccccc3[nH]2)OC1=O (stereo not given)	?	0%	14%[12.7 µM]	-10%	50%	?
O=C1NN(c2ccccc2)C(=O)/C1=C/c1coc2ccccc2c1=O	?	?	?	-27%	8%	-24%
CC(OC(=O)c1cc(=O)c2ccccc2o1)C(=O)Nc1ccc(N(C)C)cc1 (stereo not given)	-29%	-10%	3.2µM*	?	16%	-2%
O=C(CNC(=O)c1ccco1)N=Nc1c(O)n(CCc2ccccc2)c2ccccc12	-1%	-2%	2%	-27%	18%	?
FC(F)(F)c1nc2ccccc2n1CCNc1nc(CN2CCCCC2)cs1	-2%	-12%	45µM*	-23%	27%	-35%
CCN1C(=O)C(CC(=O)NC)N(NC(=O)c2ccccc2)C1=S (stereo not given)	-6%	0%	8%	-5%	36%	24%
O=C1C2=C(C(=O)c3ccccc31)C1O[C@](c3ccsc3)(Cc3c1ccc1ccccc31)O2	·	·	-45%[2.33 µM]	·	·	11µM*
CCc1ccc(CNC(=O)C2CCCN(c3nnc(C)c4c(C)n(-c5ccc(OC)cc5)nc34)C2)cc1 (stereo not given)	-16%	·	10µM*	?	-14%	-28%
CCOc1ccc(C=NNc2ccc(S(=O)(=O)Nc3ccccc3C(=O)O)cc2[N+](=O)[O-])cc1	?	19µM*	·	22µM*	40µM*	·
Oc1ccc(-c2n[nH]c(=S)n2Cc2ccco2)cc1	?	-14%	2.8µM*	3.5µM*	-9%	-29%
Cc1cc(=O)[nH]c(SCC(=O)Nc2nc3ccccc3s2)n1	-28%	?	32µM*	-23%	28%	?
COc1ccc(/C=C/CN2CCC(n3nccc3NC(=O)C3CC3)CC2)cc1	25µM*	-14%	17%	-7%	61%	-11%[57.1 µM]
COC(=O)[C@]1(CC(C)C)N[C@H](c2ccc(-c3ccc(OC)cc3)cc2)[C@@H]2C(=O)N(C)C(=O)[C@@H]21	?	-13%	-8%[2.33 µM]	-34%	41%	3%
O=C(NC1CCS(=O)(=O)C1)C1CCCCN1S(=O)(=O)c1ccc(Cl)cc1 (stereo not given)	-14%[57.4 µM]	?	28µM*	-16%	18%	3%
